High-throughput results as filed in PubChem BioAssay.
The list is not random: actives were taken first. Their share in the collection is about 6.2%.
Lassa entry inh – blocks Lassa virus binding to or entry into cells. Lassa virus pseudotype entry inhibition, cell reporter. Potency, µM (doses to about 37.9 µM), for the others: top-dose activity change, negative = inhibition, actives largely listed as inhibitors. actives 1.2% (n = 300,000). AID 540256; calls by dose curve; tested in HEK293 cells; note: potency is the fitted concentration of half-maximal effect; nearly all actives have a fitted effect of over 50% in size
Marburg entry inh – inhibitors of Marburg virus binding or cell entry. AID 540276. Potency, µM (series often up to 37.8 µM), for inactives: at the top dose activity change, negative = inhibition, actives largely listed as inhibitors. actives 1.8% (n = 300,000). Marburg virus pseudotyped entry inhibition, cell reporter; calls by dose curve; tested in HEK293 cells; note: potency is the fitted concentration of half-maximal effect
HCMV inh – inhibitors of human cytomegalovirus; HFF cells, HCMV-luciferase reporter, 72 h; stronger effect = lower value; actives 4.5% (n = 410,000); AID 1259415; activity change, negative = inhibition, % at 57.5 µM; in the data active = activity change below about -60%; inconclusive = no clear call, values can overlap the other calls; inactive = above about -39%
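Inhibition of viral replication was scored as loss of reporter luminescence in HFFs infected with HCMV-luciferase (MOI 1 PFU/cell) for 72 h; compounds tested at 2 doses, normalized to buffer and Salinomycin controls.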
FMDV antiviral – antivirals against foot and mouth disease virus. FMDV antiviral cell-based qHTS. Potency, µM (highest dose often 57.9 µM), for inactives: at the top dose activity change, negative = inhibition, usual class: inhibitors. actives 1.2% (n = 410,000). AID 1159524; calls by dose curve; tested in HEK293T cells; note: read-out not given here; potency is the fitted concentration of half-maximal effect; nearly all actives have a fitted effect of over 45% in size
* = called active by the depositor; ? = inconclusive; nt = no result shown; + = active, no number; [ ] = another dose, or the depositor's remark. % is set by controls: 0 for no effect and ±100 for the full control effect.

SMILES	Lassa entry inh	Marburg entry inh	HCMV inh	FMDV antiviral
CCCCNc1cccc2c1S(=O)(=O)N[C@@H](CC(C)C)CO2	nt	?	8	nt
C/C(=N\NC(=O)c1c(C)nc2ccccn12)c1cccc([N+](=O)[O-])c1	9%	3%[46.1 µM]	-26	-20%
CC(=O)c1ccc(OCCCC(=O)Nc2cccc(S(=O)(=O)N3CCCCC3)c2)cc1	-27%	-24%	0	?
CCN(CC)S(=O)(=O)c1cc(NC(=O)CSc2nnc(N)s2)ccc1C	nt	nt	5	-12%
Cc1cc(Cl)ccc1NC(=O)CN1CCC(C(O)(c2ccccc2)c2ccccc2)CC1	?	?	-67*	-21%
COC(=O)C1=C(C)N(Cc2cccc(C(F)(F)F)c2)C(=NCc2ccc(C(F)(F)F)cc2)NC1c1cccc(F)c1 (stereo unspecified)	nt	nt	-99*	nt
O=C(O)c1ccc2c(=O)n3cc(C(=O)c4ccccc4O)cc(Cl)c3nc2c1	nt	nt	-80*	0%
CSc1ccccc1NC(=O)C1(C)CCN1C(=O)Cc1ccc(-c2ccccc2)cc1 (stereo unspecified)	nt	nt	-62*	?
Cc1ccc(Cl)cc1N1CCN(C(=O)c2cc3c(=O)n(C)c4ccccc4c3n2C)CC1	nt	nt	-79*	8.9µM*
CCOC(=O)C1(C(=O)OCC)Cc2ccc(C(C)=O)cc2C1	?	-20%[14.2 µM]	nt	nt
COc1ccc(C(=O)Nc2sc3c(c2C#N)CCN(C(C)=O)C3)cc1	?	?	-6	9%
CC(=O)c1ccc(NC(=O)c2ccc(C)c(S(=O)(=O)N3CCOCC3)c2)cc1	0%	?	-11	?
Cc1nc2sccn2c(=O)c1CCN1CCC(=C(c2ccc(F)cc2)c2ccc(F)cc2)CC1	12µM*	20µM*	-3	-18%
O=C(c1ccccc1Br)N(CCc1ccccc1)C(CCc1ccccc1)c1nc2ccccc2[nH]1 (stereo unspecified)	nt	nt	-6	nt
CCOC(=O)C(NC(=O)c1cccc(Cl)c1)(OCc1ccccc1)C(F)(F)F (stereo unspecified)	?	?	-62*	-7%
CCOc1ccccc1NC(=O)c1cnc(N2CCOCC2)c2ccccc12	-23%[46.1 µM]	nt	6	-18%
N#Cc1ccc(Oc2nc(C#N)cc(-c3ccccc3)n2)cc1	-35%	-6%	?	11µM*
COc1ccc(NC(=S)N(CCN(C)C)C(C)c2ccco2)cc1 (stereo unspecified)	?	?	-62*	27%
CC(=O)C12CCCCC1CC1[C@@H]3CC(C)C4=CC(=O)CC[C@]4(C)C3CC[C@@]12C (stereo partly specified)	28%[46.1 µM]	14%[46.1 µM]	-80*	?
O=C(Nc1cc(Cl)ccc1Cl)c1cc(S(=O)(=O)NCCc2ccccc2)ccc1F	6%[46.1 µM]	nt	-15	6%
CCO[C@H](c1cc(OC)cc([N+](=O)[O-])c1OC)[C@H](C)[C@@H](OC)[C@H](C)/C=C/CC(=O)OC	nt	1%[14.2 µM]	nt	nt
Cc1nnc(SCC(=O)Nc2nccs2)s1	-1%	5%	-4	17%
COc1ccc(C(=O)NN(C)c2nc(C(F)(F)F)nc3ccccc23)cc1	?	?	-99*	-14%
CCOc1ccc(Oc2c(C)oc3cc(O)ccc3c2=O)cc1	-3%[46.1 µM]	4%[46.1 µM]	?	-6%
COc1ccc(Cl)cc1NC(=O)CN1CCc2ccccc2C1	nt	nt	-75*	-14%
SMILES	Lassa entry inh	Marburg entry inh	HCMV inh	FMDV antiviral
CCCc1nnc(NC(=O)C2CC(=O)N(CCc3ccc(F)cc3)C2)s1 (stereo unspecified)	7%[46.1 µM]	8%[46.1 µM]	2	6%
COc1ccc(NC(=O)c2cc(Br)ccc2Cl)c([N+](=O)[O-])c1	-13%	-10%[46.1 µM]	-63*	-11%
O=C(CSc1ccc2nnc(-c3ccc(F)cc3)n2n1)N1CCCc2ccccc21	?	?	-77*	-3%
CCn1nc(C)c(CN2CCC3(CCC(CNC(=O)c4ccccc4)O3)CC2)c1C (stereo unspecified)	nt	nt	nt	-11%
COc1ccc(CNC(=O)c2sc(=O)n(Cc3cc(Cl)ccc3OC)c2C)cc1	nt	nt	?	0%
Cc1cccnc1CNC(=O)C1(C)CCCN1CC(C)C (stereo unspecified)	nt	nt	-37	-17%
CN(C)c1ccc(NC(=S)c2ccccn2)cc1	0.89µM*	0.82µM*	-91*	2.8µM*
C=CCNc1ccc2c(c1)OC[C@H](CC(C)C)NS2(=O)=O	nt	nt	-6	nt
Cc1ccc(Cl)cc1N1CCN(Cc2nnc(-c3ccc4c(c3)OCO4)o2)CC1	-14%[46.1 µM]	2%[46.1 µM]	4	0%
NC(C(=O)O)C1ON=C(Cl)C1O (stereo unspecified)	-12%	-2%	-86*	-6%
CCn1cc(CNC(=O)c2cc(COc3ccc(F)cc3Cl)on2)cn1	?	15µM*	?	-25%
CCOc1ccc(NC(=O)CN2C(=O)CSc3ccc(S(=O)(=O)N4CCCC4)cc32)cc1	nt	nt	+	-1%
CCCCc1c(-c2cccc(Br)c2)ncn1CCc1ccccc1OC	nt	nt	-101*	?
